The supplement of paper PMC6555819

What was measured:
Assay in all cases: PBM binding z-score (relative to random genomic background probes); higher = stronger binding; sequences stand for … in GC…GCGATTGACAGCGTAGAATGAAGG
[1] = system: RARb homodimer (NR concentration 270 nM)
Summary of the method: (§1)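 Ligand-free nuclear receptor dimers were applied to custom Agilent 4×180K protein-binding microarrays whose double-stranded probes carried direct-repeat seeds, single-nucleotide variants, half-site ablations and random human genomic background sequences in 34-nt variable regions. Incubation lasted 1 h. Binding z-scores were computed against the random background probes from regression-normalized fluorescence.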

[2] = system: RARg:RXRa (NR concentration 270 nM, RXRa partner concentration 90 nM)
Summary of the method: as §1

[3] = system: RARg homodimer (NR concentration 270 nM)
Summary of the method: as §1

[4] = system: RXRa DBDmut IVT, anti-RXR (DBD mutation: RXRa K156A/R161A, NR concentration 90 nM)
Summary of the method: as §1

[5] = system: RXRa homodimer (NR concentration 180 nM)
Summary of the method: as §1

[6] = system: THRa:RXRa (NR concentration 90 nM, RXRa partner concentration 90 nM)
Summary of the method: as §1

[7] = system: THRa homodimer (NR concentration 90 nM)
Summary of the method: as §1

[8] = system: VDR homodimer (NR concentration 270 nM)
Summary of the method: as §1

Sequence | PBM binding z-score [1] | PBM binding z-score [2] | PBM binding z-score [3] | PBM binding z-score [4] | PBM binding z-score [5] | PBM binding z-score [6] | PBM binding z-score [7] | PBM binding z-score [8]
CGAACTAGGTCATTCACAGGACAGTGAATAGTAA | 2.81 | 4.97 | 4.43 | 2.48 | 2.55 | 2.91 | 0.979 | 1.29
ATATGTAGGTTATCGGGTCGTTCAGTTTGCGCAT | 1.68 | 1.39 | 1.28 | 1.06 | 1.57 | 1.93 | 1.55 | 2.55
AGAATGATGTTACCAAAGATCAGGGAAACGCTTG | -0.737 | 0.0194 | 0.432 | -0.312 | 0.387 | -0.115 | -0.58 | -0.437
GCTAGGAGGACAAGGTCAGAGCTTTGTCCGTAGA | 3.1 | 3 | 3.49 | 0.861 | 2.29 | 2.83 | 1.21 | 0.639
TTACCAAGGTGCAAGGTCGTTGATGCACGCCTTG | 1.21 | 0.66 | 0.411 | 1.33 | 1.54 | 1.62 | 0.68 | 2.9
GCGACTGGGGCAAAGCAGGTTTCCATAAGGTTGG | -0.0206 | -0.174 | -0.133 | 0.157 | -0.342 | 1.21 | -0.028 | -0.34
CCTACTGGGCCACGAAATGTCATTGATTCAGTGA | 0.607 | 0.2 | 0.479 | -0.374 | -0.0138 | 0.211 | -0.319 | -0.54
GGAACGTGGGCAAGTTGATAGCAGAGTTTGATGG | -0.282 | -0.487 | -0.279 | 0.175 | -0.184 | -0.685 | -0.691 | 0.343
CAAACTAGGTCACCCGAAGGTCAAAGTCCGCATG | 5.43 | 7.91 | 6.9 | 2.35 | 6.29 | 4.45 | 3.04 | 4.18
GCTACTGGGGCATCAGCAGGTTACCATAACTTAA | 0.946 | 0.791 | 0.586 | 0.403 | 0.169 | 1.09 | 0.00611 | -0.67
ACTAGCAGGCCAAGTGTCACTCAAGATTAGTCCG | 0.681 | 0.433 | 0.865 | 0.117 | 0.215 | 0.0959 | -0.248 | -0.143
ACTAGTTGGTCAGCTGATGTCACACACAATTCGG | 1.06 | 0.65 | 1.08 | 0.494 | 0.485 | 1.29 | 0.161 | 0.144
GATACAGGGCCAAGGCCAGAGTACGCGTATTGAT | 0.738 | 0.109 | 0.599 | -0.254 | 0.197 | -0.171 | -0.281 | -0.147
TCTGCTAGGTGAGTTGGTCAGCTAACGAGCTGCC | -0.359 | -0.346 | -0.369 | -0.485 | -0.331 | -0.346 | -0.955 | -0.985
